Sampled rows, rich in hits. Any-hit rate of the full collection: about 3.6%.
Mtb hypoxia inh = Mtb hypoxia fluorescent reporter inhibition | M. tuberculosis hypoxia-regulated fluorescent reporter, fluorescence | fluorescence inhibition, % (no concentration beside the values) | actives 0.1% (n = 300,000) | AID 1159583; in the data active = fluorescence inhibition mostly above about 23%, no sharp cut-off; inactive = mostly below about 17%
GDH-TPI counter-1 = counter-screen for M. tuberculosis FBA inhibitors: GDH-TPI coupled enzymes | GDH-TPI coupled enzyme counterscreen, NADH absorbance | inhibition, % at 4.8 µM | actives 1.2% (n = 360,000); in the data active = inhibition above about 30%;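 note: 0% = DMSO wells and 100% = wells lacking the enzyme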
DUSP3 inh = blocks human VHR1 dual specificity phosphatase. P51452. recombinant VHR phosphatase, pNPP absorbance. inhibition, % at 13.3 µM. actives 0.52% (n = 290,000). AID 1654; in the data active = inhibition above about 50%
Target sequence (P51452 whole entry, looked up): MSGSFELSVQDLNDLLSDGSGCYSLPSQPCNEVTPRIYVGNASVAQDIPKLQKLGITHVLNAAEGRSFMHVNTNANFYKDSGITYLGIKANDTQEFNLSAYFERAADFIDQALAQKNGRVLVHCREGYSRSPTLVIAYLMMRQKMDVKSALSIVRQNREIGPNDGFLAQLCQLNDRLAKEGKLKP
Mtb FBA inh = inhibitors of M. tuberculosis fructose-bisphosphate aldolase; inhibition, % at 1 µM; purified M. tuberculosis FBA, fluorescence read-out; P9WQA3; actives 2.3% (n = 360,000);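 note: 0% = vehicle and 100% = reference inhibitor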
Target sequence (P9WQA3 whole entry, looked up): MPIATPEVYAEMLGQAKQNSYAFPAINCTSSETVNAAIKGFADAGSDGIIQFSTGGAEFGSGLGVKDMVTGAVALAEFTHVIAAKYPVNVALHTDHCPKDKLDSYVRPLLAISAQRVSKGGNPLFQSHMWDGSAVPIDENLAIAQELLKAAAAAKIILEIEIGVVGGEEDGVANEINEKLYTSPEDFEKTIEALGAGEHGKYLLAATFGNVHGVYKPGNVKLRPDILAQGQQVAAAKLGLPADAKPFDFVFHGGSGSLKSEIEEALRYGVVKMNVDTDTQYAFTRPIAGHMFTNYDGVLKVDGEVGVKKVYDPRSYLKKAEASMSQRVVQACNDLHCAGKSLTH
Mtb bLac sens = beta-lactam sensitization of Mtb H37Rv; M. tuberculosis H37Rv growth with meropenem, percent inhibition; inhibition, % at 25 µM; actives 0.27% (n = 330,000); call rule not given here;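 note: growth measured after seven days incubation then overnight dye step; 0% = bacteria only wells and 100% = bacteria with antibiotic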
Mtb FBA inh conf = confirmation of M. tuberculosis fructose-bisphosphate aldolase inhibitors; actives 78% (n = 5,600); inhibition, % at 1 µM; purified M. tuberculosis FBA, fluorescence read-out; AID 651616; shares compounds with Mtb FBA inh;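 note: 0% = vehicle wells and 100% = reference inhibitor wells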
GDH-TPI counter-2 = inhibits GDH-TPI coupling enzymes, flagging Mtb FBA hits; shares compounds with Mtb FBA inh; GDH-TPI coupled enzyme counterscreen, fluorescence; inhibition, % at 1 µM; actives 81% (n = 5,600); AID 652141; in the data active = inhibition above about 10%
Active calls of the source: *; u = inconclusive; x = not tested or not shown; + = active, no number. Cut-off read from the data, not from the text of the source, unless noted: active = inhibition above about 27%; inactive = the rest.

SMILES	Mtb hypoxia inh	GDH-TPI counter-1	DUSP3 inh	Mtb FBA inh	Mtb bLac sens	Mtb FBA inh conf	GDH-TPI counter-2
c1cc(Nc2ncnc3sc4c(c23)CCC4)ccn1	-6	5	12	60*	1	8	-4
O=C(Cc1ccccc1)NN=Cc1cccs1	13	x	x	x	x	x	x
COc1ccc(OC)c2c1CC(C)(C)NC2=O	x	-3	3	74*	0	33*	32*
CCn1c(SCc2ccccc2Cl)nc2nc3c(cc2c1=O)CCCC3	4	3	-3	28*	x	85*	61*
CCOC(=O)c1cc(C)sc1N=CC1=C(O)CCCC1=O	-11	x	x	x	x	x	x
O=C(O)C(Cc1ccccc1)NC(=O)N1CCOCC1 (stereo unspecified)	6	x	x	x	x	x	x
COc1ccc(C(C)=NNC(=O)CNC(=O)/C=C/c2ccccc2OC)cc1	11	x	x	x	x	x	x
CC(=NNC(=O)c1cc(C)nc2ccc(C)cc12)c1ccncc1	1	x	x	x	x	x	x
COc1ccc(-c2c(C)oc3c(CN4CCCCC4C)c(O)ccc3c2=O)cc1OC (stereo unspecified)	7	34*	11	42*	0	-2	-6
CCCN(CCC)CCCNC(=O)c1cc2cc3ccc(Cl)cc3nc2o1	15	8	21	11	84	x	x
COC(=O)C1=C(C)N(Cc2ccccc2)C(=NCCc2c[nH]c3ccccc23)NC1c1cccc(C(F)(F)F)c1 (stereo unspecified)	-4	x	x	x	x	x	x
O=c1c(Cl)c(O)c2cccc3c4ccccc4n1c23	4	15	9	85*	-2	86*	64*
O=C(O)c1cccc2c1-c1ccc(Cl)cc1C2	11	-9	x	-1	x	x	x
CCc1nnc(NC(=O)CSc2nc(C)c3c(c2C#N)CCCC3)s1	-2	8	-9	56*	-4	4	1
Cc1ccc(C)c(OCC(=O)Nc2nc3ccc([N+](=O)[O-])cc3s2)c1C	0	20	23	53*	-3	1	-1
CCOC(=O)c1ccc(C(=O)OCC)c(NC(=S)Nc2ccc([N+](=O)[O-])cc2OC)c1	0	19	18	31*	1	-4	-6
Cc1cccn2c(=O)c3cc(C(=O)NCC4CCCO4)c(=N)n(CCc4ccccc4)c3nc12 (stereo unspecified)	4	-5	46	109*	1	76*	64*
COc1cccc(-c2nn(-c3ccc(C)cc3)cc2C(=O)NCC2CCCO2)c1 (stereo unspecified)	-4	8	x	7	7	x	x
CSc1ccc(C=Nn2c(C)nnc2C)cc1	-10	x	x	x	x	x	x
Cn1ccc2c(-c3ccc4c(c3)OCCO4)cc3c(c21)C1CCC3C1 (stereo unspecified)	x	x	x	1	x	x	x
Cn1c(=O)c2cc(NC(=S)NC3CCCCC3)ccc2n1C/C=C/c1ccccc1	x	10	x	9	x	x	x
c1ccc(-n2nnnc2SCc2cn3cccnc3n2)cc1	8	6	-15	43*	-4	76*	57*
Cc1c(OCC(=O)N2C[C@H]3C[C@@H](C2)c2cccc(=O)n2C3)ccc2c3c(c(=O)oc12)CCCC3	x	17	17	31*	-5	+	+
CCN(CC)CCN1C(=O)c2ccccc2NC1c1ccc(Br)cc1 (stereo unspecified)	-2	10	8	84*	-7	121*	101*
Oc1ccc(Br)cc1C=NN1CCN(Cc2cccc3ccccc23)CC1	8	x	x	x	x	x	x
SMILES	Mtb hypoxia inh	GDH-TPI counter-1	DUSP3 inh	Mtb FBA inh	Mtb bLac sens	Mtb FBA inh conf	GDH-TPI counter-2
CC[C@]12C(=O)N(C)CC(C3C(=O)N(C)C(=O)C31)N2C(=O)c1ccc(C(C)(C)C)cc1 (stereo partly specified)	19	x	x	x	x	x	x
CCOC1OC(C(=O)N2CCN(Cc3ccc4c(c3)OCO4)CC2)=CC(C2CC2)C1CCCO (stereo unspecified)	4	x	x	x	x	x	x
CC1=CN2CC(O)CN=C2C=C1 (stereo unspecified)	8	5	8	38*	-12	128*	97*
CCc1ccc(NC(=O)NNC(=O)c2ccc3ccccc3c2O)cc1	13	18	11	36*	7	+	190*
Cn1c(-c2ccccc2)nc2cnccc21	13	20	13	2	-3	x	x
CC(=O)c1ccc(Nc2cc(C)nc3c(C)cccc23)cc1	-6	19	0	-3	5	x	x
NCCCCC1CNC(=O)C(=O)N1CCCCC1CCCCC1 (stereo unspecified)	-3	x	x	x	x	x	x
COc1ccc(-c2[nH]ncc2C2N=C(N)Nc3nc4ccccc4n32)cc1 (stereo unspecified)	9	-1	23	34*	-11	70*	52*
Cn1c(-c2cc3ccc(OC(=O)C(C)(C)C)cc3oc2=O)nc2ccccc21	0	33*	45	59*	10	3	-3
O=C(Oc1ccc2ccc(=O)oc2c1)c1cccs1	10	6	2	66*	47	7	-5
COc1ccc(-c2cc3cc(OC)c(OC)cc3c(C)n2)cc1	5	-5	9	47*	85	73*	55*
Cc1nc(-c2cn[nH]c2)c2cc(C)oc2n1	x	-5	32	27*	2	134*	110*
COC(=O)C1=CC(C(=O)OC)C2C3=C(C(=O)C24CCCCC4)C(C)n2c(=O)n(C)c(=O)n2C3C1 (stereo unspecified)	7	x	x	x	x	x	x
O=C(c1cc2c(ccc3ccccc32)oc1=O)N1CCN(CCO)CC1	x	26	14	53*	5	63*	62*
O=C(O)C1CCN(C(=O)COc2ccc3c4c(c(=O)oc3c2)CCC4)CC1	x	16	10	41*	-5	124*	79*
CN1CCN(c2c(F)cc3c(=O)c(C(=O)O)cn4c3c2SCC4)CC1	x	15	27	28*	100	+	+
CC1(C)CC(NC(=O)COc2ccc3c4c(c(=O)oc3c2)CCCC4)CC(C)(C)N1	4	17	9	52*	-3	+	+
O=C1OCc2cccc3cccc1c23	0	23	13	50*	-2	198*	174*
Cc1oc2cc(O)ccc2c(=O)c1-c1cnn(-c2ccccc2)c1	x	14	13	41*	-7	+	+
O=C(NN=Cc1cccc(O)c1)C(=O)N1CCCCCC1	-9	x	x	x	x	x	x

From PubChem BioAssay
